For seven sequences, binding signal results are on record in publication PMC4081100, “A DNA-binding-site landscape and regulatory network analysis for NAC transcription factors in Arabidopsis thaliana”.

Common to all, as to test: universal protein binding microarray (PBM); transcription factors of Arabidopsis thaliana; high values mean tight binding
Settings in all cases: protein: recombinant; tags: GST; chain copies: 2; dsDNA, one strand shown

One assay has as its target T1, GST-ANAC092(1-176) (Arabidopsis thaliana, UniProt Q9FKA0 1-176).
T1 sequence: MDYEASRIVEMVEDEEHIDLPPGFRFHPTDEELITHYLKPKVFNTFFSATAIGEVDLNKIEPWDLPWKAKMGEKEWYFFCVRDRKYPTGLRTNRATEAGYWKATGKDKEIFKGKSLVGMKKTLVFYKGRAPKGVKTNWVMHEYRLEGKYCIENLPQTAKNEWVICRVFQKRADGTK
In short, it runs like this:
(§1)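 GST-tagged NAC-domain, full-length or DNA-binding-domain proteins were induced in cells, with zinc acetate added for zinc-finger proteins. They were purified on glutathione–Sepharose 4B and quantified by A280 or anti-GST western blot. Each was applied at 200 to 500 nM final, in duplicate, to custom all-10-mer Agilent 4 × 180K arrays made double-stranded by primer extension, with gapped and ungapped 8-mers scored. Binding is the normalised enrichment score (E-score).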

In another assay the target is GST-NTL6(1-168) (Arabidopsis thaliana, UniProt Q9SCK6 1-168). In a few lines:
as §1

A further assay addresses T2, GST-ANAC019 NAC domain (Arabidopsis thaliana, UniProt Q9C932 14-162).
T2 sequence: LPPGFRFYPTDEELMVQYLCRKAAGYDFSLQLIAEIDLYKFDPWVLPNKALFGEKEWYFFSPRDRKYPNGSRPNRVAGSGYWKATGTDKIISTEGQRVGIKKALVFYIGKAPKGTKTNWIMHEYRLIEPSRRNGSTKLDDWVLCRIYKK
In a few lines:
as §1

A further assay concerns the target T3, GST-ANAC055(1-171) (Arabidopsis thaliana, UniProt Q9LDY8 1-171).
T3 sequence: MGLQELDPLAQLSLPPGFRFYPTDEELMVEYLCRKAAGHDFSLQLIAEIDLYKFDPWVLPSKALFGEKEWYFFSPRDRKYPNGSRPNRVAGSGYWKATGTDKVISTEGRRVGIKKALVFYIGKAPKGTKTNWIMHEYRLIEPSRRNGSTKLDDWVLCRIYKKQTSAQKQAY
In short, it runs like this: as §1

A further assay deals with T4, GST-ATAF1 NAC domain (Arabidopsis thaliana, UniProt Q39013 7-158).
T4 sequence: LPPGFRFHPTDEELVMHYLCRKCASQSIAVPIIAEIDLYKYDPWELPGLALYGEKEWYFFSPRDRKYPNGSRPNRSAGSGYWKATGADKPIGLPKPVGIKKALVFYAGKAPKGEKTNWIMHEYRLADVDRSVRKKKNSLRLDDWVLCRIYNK
In a few lines: as §1

For assay [1], the target named is T5, GST-ANAC092(1-285) full length (Arabidopsis thaliana, UniProt Q9FKA0 1-285).
T5 sequence: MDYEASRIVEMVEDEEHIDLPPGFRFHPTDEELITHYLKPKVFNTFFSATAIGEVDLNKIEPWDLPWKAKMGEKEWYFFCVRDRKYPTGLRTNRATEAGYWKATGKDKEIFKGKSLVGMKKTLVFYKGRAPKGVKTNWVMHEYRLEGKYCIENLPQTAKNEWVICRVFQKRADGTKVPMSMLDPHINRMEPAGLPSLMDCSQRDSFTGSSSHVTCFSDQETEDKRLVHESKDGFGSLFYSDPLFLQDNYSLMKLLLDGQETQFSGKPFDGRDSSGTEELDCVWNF
In a few lines: as §1

Another assay addresses T6, GST-NST2(1-184) (Arabidopsis thaliana, UniProt Q9M274 1-184).
T6 sequence: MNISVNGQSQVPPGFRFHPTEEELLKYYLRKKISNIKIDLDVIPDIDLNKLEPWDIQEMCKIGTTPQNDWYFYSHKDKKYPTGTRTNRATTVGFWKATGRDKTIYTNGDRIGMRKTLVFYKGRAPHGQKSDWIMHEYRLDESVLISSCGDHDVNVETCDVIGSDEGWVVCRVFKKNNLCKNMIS
In short, it runs like this: as §1

Another assay concerns the target T7, GST-NTL8 NAC domain (Arabidopsis thaliana, UniProt Q9XIN7 14-156).
T7 sequence: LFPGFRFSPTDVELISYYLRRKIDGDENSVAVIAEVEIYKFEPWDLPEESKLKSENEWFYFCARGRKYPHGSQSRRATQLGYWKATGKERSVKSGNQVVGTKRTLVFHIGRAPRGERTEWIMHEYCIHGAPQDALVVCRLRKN
In short, it runs like this:
as §1

A further assay addresses T8, GST-SND1(1-203) (Arabidopsis thaliana, UniProt Q9LPI7 1-203).
T8 sequence: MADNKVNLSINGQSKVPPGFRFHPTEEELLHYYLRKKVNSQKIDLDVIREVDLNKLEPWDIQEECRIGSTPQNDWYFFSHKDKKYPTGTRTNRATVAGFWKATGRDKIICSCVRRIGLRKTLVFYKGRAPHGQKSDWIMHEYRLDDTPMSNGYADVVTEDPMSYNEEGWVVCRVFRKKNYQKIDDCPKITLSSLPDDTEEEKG
In short, it runs like this:
as §1

In another assay the target is T9, GST-VND3 NAC domain (Arabidopsis thaliana, UniProt Q9FH59 12-162).
T9 sequence: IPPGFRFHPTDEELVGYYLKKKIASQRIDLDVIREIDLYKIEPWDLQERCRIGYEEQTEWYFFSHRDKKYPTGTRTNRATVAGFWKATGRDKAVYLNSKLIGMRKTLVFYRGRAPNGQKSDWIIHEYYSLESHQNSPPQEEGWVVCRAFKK
In short, it runs like this:
as §1

The target of the next assay is T10, GST-VND7 NAC domain (Arabidopsis thaliana, UniProt Q9C8W9 9-158).
T10 sequence: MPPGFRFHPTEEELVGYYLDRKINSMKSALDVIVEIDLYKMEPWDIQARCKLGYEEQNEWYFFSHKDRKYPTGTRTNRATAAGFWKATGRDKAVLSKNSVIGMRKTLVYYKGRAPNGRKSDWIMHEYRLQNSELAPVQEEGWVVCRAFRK
In short, it runs like this: as §1

The target in another assay is T11, GST-NAP(1-166) (Arabidopsis thaliana, UniProt O49255 1-166).
T11 sequence: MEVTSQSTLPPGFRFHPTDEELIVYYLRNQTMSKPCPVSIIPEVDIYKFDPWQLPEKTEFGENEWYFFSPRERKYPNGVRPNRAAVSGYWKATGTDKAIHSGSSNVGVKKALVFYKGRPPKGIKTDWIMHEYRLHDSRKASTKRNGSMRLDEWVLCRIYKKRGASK
In short, it runs like this: as §1

Chain of GST-NTL6(1-168) (Q9SCK6 1-168): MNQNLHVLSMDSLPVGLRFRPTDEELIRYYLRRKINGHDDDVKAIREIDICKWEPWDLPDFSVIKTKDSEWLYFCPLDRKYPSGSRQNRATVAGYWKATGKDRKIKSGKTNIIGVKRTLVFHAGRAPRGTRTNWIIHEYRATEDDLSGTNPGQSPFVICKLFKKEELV

As for ATTCCTTA, the binding signal was determined as 0.103 E-score in the assay with GST-ANAC092(1-176); 0.486 E-score with GST-NTL6(1-168); 0.0942 E-score in the assay with GST-ANAC019 NAC domain; 0.114 E-score with GST-ANAC055(1-171); 0.126 E-score with GST-ATAF1 NAC domain; 0.115 E-score in assay [1]. The binding signal with GST-NST2(1-184) is 0.224 E-score; with GST-NTL8 NAC domain, 0.237 E-score; in the assay with GST-SND1(1-203), 0.306 E-score; with GST-VND3 NAC domain, 0.0907 E-score; with GST-VND7 NAC domain, 0.064 E-score.
Take CAAGTTAC: the binding signal in the assay with GST-ANAC092(1-176) is 0.371 E-score; with GST-NTL6(1-168), 0.256 E-score; with GST-ANAC019 NAC domain it was 0.163 E-score; in the assay with GST-ANAC055(1-171), 0.178 E-score; with GST-ATAF1 NAC domain, 0.134 E-score; in [1], 0.411 E-score. In addition, the binding signal is 0.144 E-score with GST-NAP(1-166); 0.238 E-score in the assay with GST-NST2(1-184); 0.167 E-score in the assay with GST-NTL8 NAC domain; 0.323 E-score with GST-SND1(1-203); 0.254 E-score in the assay with GST-VND3 NAC domain; 0.184 E-score with GST-VND7 NAC domain.
Consider TGCCGTAA, for which the binding signal with GST-ANAC092(1-176) turned out to be 0.432 E-score; with GST-NTL6(1-168), 0.114 E-score; with GST-ANAC019 NAC domain, 0.448 E-score; in the assay with GST-ANAC055(1-171), 0.408 E-score; with GST-ATAF1 NAC domain, 0.436 E-score; in assay [1], 0.433 E-score. For the same sequence, the binding signal with GST-NAP(1-166) was found to be 0.402 E-score; with GST-NST2(1-184), 0.328 E-score; with GST-NTL8 NAC domain it was 0.324 E-score; with GST-SND1(1-203), 0.457 E-score; in the assay with GST-VND3 NAC domain, 0.437 E-score; in the assay with GST-VND7 NAC domain, 0.449 E-score.
Regarding GTAAGGAA, the binding signal in the assay with GST-ANAC092(1-176) was 0.259 E-score; in the assay with GST-NTL6(1-168), 0.486 E-score; with GST-ANAC019 NAC domain it was 0.23 E-score; with GST-ANAC055(1-171) it was 0.193 E-score; in the assay with GST-ATAF1 NAC domain, 0.239 E-score; in assay [1] it was 0.29 E-score. In addition, the binding signal in the assay with GST-NAP(1-166) was 0.268 E-score; with GST-NST2(1-184), 0.271 E-score; with GST-NTL8 NAC domain, 0.392 E-score; in the assay with GST-SND1(1-203), 0.35 E-score; in the assay with GST-VND3 NAC domain it was 0.231 E-score; with GST-VND7 NAC domain, 0.236 E-score.
On to GAAGGTAA, for which the binding signal in the assay with GST-ANAC092(1-176) stood at 0.174 E-score; in the assay with GST-NTL6(1-168), 0.329 E-score; with GST-ANAC019 NAC domain, 0.158 E-score; with GST-ANAC055(1-171), 0.111 E-score; with GST-ATAF1 NAC domain it was 0.22 E-score; in [1], 0.25 E-score. In addition, the binding signal with GST-NST2(1-184) amounted to 0.255 E-score; with GST-NTL8 NAC domain, 0.463 E-score; in the assay with GST-SND1(1-203), 0.227 E-score; with GST-VND3 NAC domain, 0.148 E-score; in the assay with GST-VND7 NAC domain, 0.141 E-score.
Turning to TTACTCAA, the binding signal turned out to be 0.345 E-score with GST-ANAC092(1-176); 0.078 E-score with GST-NTL6(1-168); 0.0697 E-score in the assay with GST-ANAC019 NAC domain; 0.0741 E-score in the assay with GST-ANAC055(1-171); 0.223 E-score with GST-ATAF1 NAC domain; 0.359 E-score in assay [1]. The binding signal in the assay with GST-NAP(1-166) was 0.0501 E-score; with GST-NST2(1-184), 0.247 E-score; with GST-NTL8 NAC domain, 0.0629 E-score; with GST-SND1(1-203) it was 0.445 E-score; in the assay with GST-VND3 NAC domain, 0.165 E-score; with GST-VND7 NAC domain it was 0.126 E-score.
Consider CACGCAAA, for which the binding signal with GST-ANAC092(1-176) is 0.487 E-score; with GST-NTL6(1-168) it was 0.107 E-score; with GST-ANAC019 NAC domain, 0.421 E-score; with GST-ANAC055(1-171), 0.348 E-score; with GST-ATAF1 NAC domain, 0.292 E-score; in assay [1] it was 0.486 E-score. In addition, the binding signal with GST-NAP(1-166) is 0.385 E-score; with GST-NST2(1-184), 0.389 E-score; with GST-NTL8 NAC domain, 0.0878 E-score; with GST-SND1(1-203) it was 0.426 E-score; with GST-VND3 NAC domain it was 0.396 E-score; with GST-VND7 NAC domain, 0.419 E-score.
